# Test results: PubChem BioAssay (Tox21)
# Inconclusive results are not listed. Activity calls are given as the source filed them. Calls come from the whole dose curve; as a rule, active = well fitted activation curve with a large enough effect in the repeat runs; inconclusive = weak or mixed curves; inactive = flat fitted curve, though single readings scatter.
# Test: A CellTox Green Cytotoxicity Assay to monitor cytotoxicity in HepG2 cells - 16 hour (AID 1224876); note: nearly all actives have a fitted effect of over 45% in size
# Conditions: CellTox Green fluorescence; series mostly up to 76.8 µM; cytotoxicity increase: at the top concentration
# Excerpt: National Center for Advancing Translational Sciences [NCATS]
# NIH Chemical Genomics Center [NCGC]
# U.S. Environmental Protection Agency [EPA]
# National Institutes of Environmental Health Sciences [NIEHS]
# National Toxicology Program [NTP]
# Cell-based models are critical for drug discovery. Determining the natural cytotoxic effects resulting from test compounds is an essential research activity. A CellTox Green Cytotoxicity Assay to monitor cytotoxicity in real time of continues cell culture during 40 hours of the compound treatment was used to screen Tox21 10K library compounds in HepG2 cells. CellTox Green Cytotoxicity Assay is a nonlytic, homogeneous, biofluorescent method to measure cytotoxicity in cell culture after experimental manipulation. The assay system uses a proprietary asymmetric cyanine dye that is excluded from viable cells but preferentially stains the dead cell's DNA. […] Viable cells produce no appreciable increases in fluorescence. Therefore, the fluorescence signal produced by the binding interaction with dead cell DNA is proportional to cytotoxicity.
# The mixture of HepG2 cell suspension and reagents were dispensed at 600cells/6 ul/well in 1536-well tissue culture treated black solid bottom plates using a Multidrop dispenser. After the assay plates were incubated at a 37 C/5% CO2 incubator for 5 hours, 23 nL of compounds dissolved in DMSO, positive and negative controls was transferred to the assay plate by a pintool work station. The plates were incubated at 37 C for 40 hours. The fluorescence intensity were measured at 0h, 8h, 16h, 24h, 32h and 40h time points using ViewLux plate reader during compound treatment.
# % is set by controls: 0 for no effect and ±100 for the full control effect.
row,Compound,cytotoxicity increase
1,Cc1ccc(NC(N)=O)cc1,-7.35% (inactive)
2,C=CCN1CCc2nc(N)sc2CC1,2.79% [at 35.3 µM] (inactive)
3,CNCCc1ccccn1,-15.7% [at 35.3 µM] (inactive)
4,Nc1nc(Cl)cc(Cl)n1,4.52% (inactive)
5,CCCC(C)C(O)CC (stereo not given),-1.3% (inactive)
6,CCCCCCCCS(=O)(=O)O,12% (inactive)
7,CC(=O)c1ccc2ccc3ccccc3c2c1,3.91% (inactive)
8,CCN1CCN(C(=O)N[C@@H](C(=O)N[C@@H]2C(=O)N3[C@@H]2SC(C)(C)[C@H]3C(=O)O)c2ccccc2)C(=O)C1=O,-19.1% [at 35.3 µM] (inactive)
9,C=COCCCCO,-15.9% (inactive)
10,O=C(O)CCCCCCCCCC(=O)O,-13.8% (inactive)
11,CSC(=O)c1cccc2nnsc12,-13.9% (inactive)
12,C=CCCCCCCCCOC(C)=O,6.84% (inactive)
13,O=C1CC2(CCCC2)CC(=O)N1CCNCC1COc2ccccc2O1 (stereo not given),0.353% [at 35.3 µM] (inactive)
14,CCCCCCCCCCCCCCCCN(C)C,1.82% [at 6.97 µM] (inactive)
15,N#CC1(N)CCCCC1,1.36% (inactive)
16,CCC(C)SSC(C)CC (stereo not given),-7% (inactive)
17,O=C(O)COc1ccc2ccccc2c1,-7.38% (inactive)
18,NC[C@H]1O[C@H](O[C@H]2[C@H](O)[C@@H](O[C@H]3O[C@H](CO)[C@@H](O)[C@H](N)[C@H]3O)[C@H](N)C[C@@H]2N)[C@H](N)[C@@H](O)[C@@H]1O,0.586% [at 15.8 µM] (inactive)
19,CC(=O)SCC(CC(=O)c1ccc(C)cc1)C(=O)O (stereo not given),0.909% [at 35.3 µM] (inactive)
20,CN1C(CCl)Nc2cc(Cl)c(S(N)(=O)=O)cc2S1(=O)=O (stereo not given),-5.09% [at 35.3 µM] (inactive)

row,Compound,cytotoxicity increase
1,CCCCCCCCCCCBr,-6.93% [at 35.3 µM] (inactive)
2,CC(=O)/C=C/C=C1/C2CCC(C2)C1(C)C (stereo not given),2.16% [at 35.3 µM] (inactive)
3,Cc1ccc(O)c(C(=O)c2ccccc2)c1,7.53% (inactive)
4,CC1=C(O)C(=O)CO1,0.78% (inactive)
5,C/C=C(\C)C(=O)OC/C=C(\C)CCC=C(C)C,1.37% (inactive)
6,CCCCCCCCCCCCCCCC(=O)OC,-17.1% [at 15.8 µM] (inactive)
7,CCCCS,-4.55% (inactive)
8,Cc1ccc(O)c([N+](=O)[O-])c1,-0.612% (inactive)
9,O=C1CCCc2c(O)cccc21,-1.32% [at 35.3 µM] (inactive)
10,N[C@H]1C(O)O[C@H](CO)[C@@H](O)[C@@H]1O (stereo not given in full),0.808% [at 35.3 µM] (inactive)
11,O=C(c1ccccc1)c1cccc(O)c1,5.2% (inactive)
12,CCC(C)(C)C,-4.62% (inactive)
13,Nc1ccc(C(=O)NCC(=O)O)cc1,-9.91% [at 35.3 µM] (inactive)
14,N#Cc1ccccc1C#N,-6.24% (inactive)
15,c1coc(Cn2cccc2)c1,3.48% (inactive)
16,Cc1ccccc1C#N,-2.68% (inactive)
17,CC(C)(O)c1ccc(C(C)(C)O)cc1,3.82% (inactive)
18,CC(=O)OC1CCC(C(C)(C)C)CC1 (stereo not given),0.126% (inactive)
19,CCCCCCCCCCCCCCCC/C=C/C1CC(=O)OC1=O (stereo not given),-2.61% [at 35.3 µM] (inactive)
20,O=C[C@@H](O)[C@H](O)[C@H](O)CO,-9.3% (inactive)
